From PubChem BioAssay (Tox21)
Results filed as inconclusive are left out. Where a call stands in place of a potency, no number is given. Activity calls are given as the source filed them. The call rests on the fitted dose curve.

Experiment: qHTS assay for small molecule agonists of the antioxidant response element (ARE) signaling pathway - cell viability counter screen (AID 743203); further: nearly all actives have a fitted effect of over 55% in size
Conditions: ARE-bla HepG2 viability, CellTiter-Glo luminescence, 16 h; series mostly up to 73.3 µM
Description: National Center for Advancing Translational Sciences [NCATS]
NIH Chemical Genomics Center [NCGC]
U.S. Environmental Protection Agency [EPA]
National Institutes of Environmental Health Sciences [NIEHS]
National Toxicology Program [NTP]
U.S. Food and Drug Administration [FDA]
Oxidative stress has been implicated in the pathogenesis of a variety of diseases ranging from cancer to neurodegeneration. The antioxidant response element (ARE) signaling pathway plays an important role in the amelioration of oxidative stress. The CellSensor ARE-bla HepG2 cell line (Invitrogen) can be used for analyzing the Nrf2/antioxidant response signaling pathway. Nrf2 (NF-E2-related factor 2) and Nrf1 are transcription factors that bind to AREs and activate these genes. The CellSensor ARE-bla Hep G2 cell line contains a beta-lactamase reporter gene under control of the Antioxidant Response Element (ARE) stably integrated into HepG2 cells. The activation of the report gene under culture conditions can be detected by fluorescence intensity. This cell line has been used to screen the Tox21 10K compound library to identify agonists that induce oxidative stress. The cytotoxicity of the Tox21 compound library against the ARE-bla cell line was tested in parallel by measuring the cell viability using CellTiter-Glo assay (Promega, Madison, WI) in the same wells.
Tox21 Assay Protocol Summary:
ARE-bla HepG2 cells were dispensed at 2,000 cells/5 ul/well in 1536-well white wall/solid bottom plates using a Multidrop Combi (ThermoFisher Scientific, Waltham, MA) dispenser. After the assay plates were incubated at 37C/5% CO2 for 5 hrs, 23 nL of compounds dissolved in DMSO, positive controls or DMSO only was transferred to the assay plate by a pintool work station (Kalypsys, San Diego, CA). The plates were incubated at 37C/5% CO2 for 16 hrs, followed by addition of 4 ul/well of CellTiter-Glo reagent into the assay plates using a Flying Reagent Dispenser (Aurora Discovery, San Diego, CA). After 30 min incubation at room temperature, the luminescence intensity in the assay plates was measured using a ViewLux (PerkinElmer, Shelton, CT) plate reader.

Row | Compound | Potency
1 | NC(=O)NC(N)=O | inactive
2 | Cc1cccc(C)c1[N+](=O)[O-] | inactive
3 | CC/C(C)=N/O | inactive
4 | O=c1n(CCCN2CCN(c3cccc(Cl)c3)CC2)nc2ccccn12 | inactive
5 | OCC(CO)(CO)CO | inactive
6 | COc1ccccc1[N+](=O)[O-] | inactive
7 | COc1c2ccoc2cc2oc(=O)ccc12 | inactive
8 | N[C@@H](Cc1cc(I)c(Oc2ccc(O)c(I)c2)c(I)c1)C(=O)O | inactive
9 | CC1=CC(=O)CC(C)(C)C1 | inactive
10 | Cc1ncc(CO)c(CO)c1O | inactive
11 | CC(=O)OC/C=C(\C)CCC=C(C)C | inactive
12 | CCCCCCCCO | inactive
13 | CCOC(=O)CC(=O)OCC | inactive
14 | COC(=O)CCCCC(=O)OC | inactive
15 | O=C1O[C@H]([C@H](O)CO)C(O)=C1O | inactive
16 | CC(=O)c1nccs1 | inactive
17 | C=CC(=O)NCOCCCC | inactive
18 | CN=C(NC#N)NCCSCc1nc[nH]c1C | inactive
19 | Oc1ccc(Cc2ccccc2O)cc1 | inactive
20 | CC[N+](CC)(CC(=O)Nc1c(C)cccc1C)Cc1ccccc1 | inactive

Row | Compound | Potency
21 | COc1ccc(N)c(OC)c1 | inactive
22 | NC(=O)c1ncn([C@@H]2O[C@H](CO)[C@@H](O)[C@H]2O)n1 | inactive
23 | CC(C)(CO)CO | inactive
24 | CCCCCCC(=O)O | inactive
25 | CCCCCCCCCCCC(=O)N(C)CC(=O)O | inactive
26 | C=CC(C)(C)C | inactive
27 | CCCN(CCC)C(=O)SCC | inactive
28 | CC(O)CNCC(C)O (stereo not given) | inactive
29 | CC(=O)OC(C)(C)C1CC=C(C)CC1 (stereo not given) | inactive
30 | CCCCCCCCC(=O)O | inactive
31 | CC(=O)OCCC(C)C | inactive
32 | OCc1ccc(Cl)cc1Cl | inactive
33 | O=C(O)Cc1c[nH]c2ccccc12 | inactive
34 | OB(O)O | inactive
35 | C1CCCNCC1 | inactive
36 | COc1ccc2cc3[n+](cc2c1OC)CCc1cc2c(cc1-3)OCO2 | inactive
37 | O=Cc1ccc(CO)o1 | inactive
38 | CCOC(=O)c1ccc(O)cc1 | inactive
39 | CCc1cccc(CC)c1N | inactive
40 | Cc1ccncc1 | inactive
